Screens deposited in PubChem by National Center for Advancing Translational Sciences (NCATS).
CHX counter = counter-screen for Shiga toxin inhibitors: cycloheximide protein synthesis inhibition; cell reporter, cycloheximide protein synthesis inhibition counterscreen; max response, %; actives 12% (n = 300,000); AID 2314; in the data active = max response mostly above about 13%, no sharp cut-off; inactive = mostly below about 14%; note: read at 38.3 µM for the half of the compounds with a filed dose; 0% is about no effect
Pf growth 96h = P. falciparum growth inhibition at 96 hours; P. falciparum luciferase reporter growth, 96 h; Potency, µM (series often up to 28.7 µM), for the others: at the top dose activity change, negative = inhibition, usual class: inhibitors; actives 6.9% (n = 320,000); AID 504834; note: potency is the fitted concentration of half-maximal effect; % is set by controls: 0 for no effect and ±100 for the full control effect
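Infected RBCs, 2% Hct / 0.05% parasitemia final; luciferase-reporter P. falciparum; cpd 96 h, 37 C, 5% CO2; luciferase detection reagent; luminescence.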
NS1 inh = influenza NS1 inhibition; Potency, µM (series often up to 46.1 µM), without a hit: at the top dose activity, positive = more growth; actives 0.4% (n = 270,000); AID 2326; calls by dose curve; note: potency is the fitted concentration of half-maximal effect; actives are rising curves; nearly all actives have a fitted effect of over 50% in size
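Compounds were scored for reversing the slow growth caused by influenza A NS1 in S. cerevisiae, measured by optical density at 600 nm. Assay medium contained 2% galactose at pH 6.0; NS1-free yeast of the same strain were the positive control.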
Shiga inhibitor = blocks Shiga toxin action in Vero cells | inhibition, % at 38.7 µM | actives 9.2% (n = 290,000) | Vero cells, Shiga toxin protein synthesis inhibition reporter; in the data active = inhibition mostly above about 28%, no sharp cut-off; inactive = mostly below about 43%; note: 0% is about no effect
FBPA Giardia inh = Giardia lamblia aldolase inhibition; A8B2U2; Potency, µM (doses to about 59.6 µM), for inactives: top-dose activity, negative = inhibition, usual class: inhibitors; actives 0.71% (n = 290,000); AID 2451; purified Giardia FBPA; note: potency is the fitted concentration of half-maximal effect; % is set by controls: 0 for no effect and ±100 for the full control effect; nearly all actives have a fitted effect of over 55% in size
Target sequence (A8B2U2 whole entry, looked up): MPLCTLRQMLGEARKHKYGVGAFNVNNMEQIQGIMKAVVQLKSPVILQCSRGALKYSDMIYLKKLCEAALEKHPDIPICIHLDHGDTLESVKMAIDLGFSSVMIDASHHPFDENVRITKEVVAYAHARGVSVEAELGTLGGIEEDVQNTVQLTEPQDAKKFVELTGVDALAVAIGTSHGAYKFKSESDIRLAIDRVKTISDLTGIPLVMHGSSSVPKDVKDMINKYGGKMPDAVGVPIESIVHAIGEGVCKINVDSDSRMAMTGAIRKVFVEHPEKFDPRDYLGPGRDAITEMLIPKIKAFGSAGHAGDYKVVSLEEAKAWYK
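Giardia FBPA (40 nM reagent) was preincubated 10 min at RT with compound (up to 57.5 uM final), then substrate plus GAPDH/TPI/NAD/arsenate coupling system with diaphorase/resazurin was added; resorufin fluorescence (525/598 nm) was read after 20 min.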
Pf growth 48h = P. falciparum growth inhibition at 48 hours (one generation); P. falciparum luciferase growth in erythrocytes, 48 h; Potency, µM (titrated, usually from 28.7 µM), without a hit: at the highest dose activity change, negative = inhibition, actives largely listed as inhibitors; actives 5.9% (n = 310,000); AID 504832; note: potency is the fitted concentration of half-maximal effect; % is set by controls: 0 for no effect and ±100 for the full control effect
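Parasite viability was followed by luminescence of a genomically integrated firefly luciferase. Cultures held 0.1% parasitemia at 2% hematocrit (final), incubated under 5% CO2 at 37 C.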
* hit, by the source's call; i = inactive; ? = inconclusive; · = no result given; + = active, no number; [ ] = remark or other dose. A selection: hits, their analogues and other compounds. The true share with any hit is near 21%. Unless noted, calls come from the whole dose curve; as a rule, active = well fitted curve in the direction sought with a large enough effect; inconclusive = small, poorly fitted or top-dose-only effect, or another doubt; inactive = no such curve, though single readings can be large; an effect the other way counts as inactive or inconclusive.

SMILES | CHX counter | Pf growth 96h | NS1 inh | Shiga inhibitor | FBPA Giardia inh | Pf growth 48h
O=C(NNC(=S)NC(=O)c1ccccc1)c1cccc([N+](=O)[O-])c1 | 15.2 | -27.2% | -80.1% | 5.6 | 0.7% | ·
Cc1ccc(C(=O)NC2CCCCCC2)o1 | 20.5* | · | -0.6% | 39.8* | 0.2% | 17.2%
Cc1ccc2c(c1)[nH]c1c(N3CCN(Cc4ccc5c(c4)OCO5)CC3)ncnc12 | -3.0 | · | -69.2% | -18.1 | -0.1% | 2.94µM*
COc1ccc(NC2CCCN(C(=O)Cn3ccc(C)n3)C2)cc1OC (stereo not given) | -1.5 | 5.22µM* | -8.7% | -2.7 | · | -14.8%
O=C(COC(=O)c1ccc2c(c1Cl)C(=O)c1ccccc1C2=O)NC1CC1 | 31.3* | ? | -5.6% | 39.3* | ? | -12.6%
O=C(c1ccco1)N1CCN(C(c2ccc(F)cc2)c2nnnn2Cc2cccs2)CC1 (stereo not given) | 15.3 | 0.928µM* | -7.4% | -12.1 | 8.5% | ?
COc1ccccc1NS(=O)(=O)c1ccc(NC(=O)c2[nH]nc(OC)c2[N+](=O)[O-])cc1 | 1.8 | ? | -18.7% | -4.3 | · | -6.8%
Cc1cccc(NC(=O)Nc2ccc(Cl)c(Cl)c2)n1 | 27.0* | -21.3% | -13.2% | 71.6* | -0.5% | 209.6%
O=C(Nc1cccc(/C=C/c2ccccn2)c1)c1cc(Cl)ccn1 | 28.6* | 80.6% | -5.3% | 43.3* | -15.0% | 107.5%
Fc1ccccc1-n1cc(-c2ccccc2)[nH]c1=S | 29.4* | 0.0% | · | 36.4 | 2.1% | -16.8%
O=C(O)c1cc([N+](=O)[O-])ccc1NCc1ccccn1 | · | 43.4% | · | · | · | 16.3%
CCNc1nc(NC(C)C)nc(Oc2ccc(OCCOc3ccc(C)cc3)nn2)n1 | -1.5 | 11.7µM* | -46.5% | 13.5 | 5.4% | ?
COc1cc(NC(=O)C/C(C)=N/NC(=O)Cc2ccc(Cl)cc2)c(OC)cc1Cl | -4.7 | -96.3% | 6.2% | -16.9 | 0.3% | -15.9%
COCc1cc(=O)n2[nH]c(N)nc2n1 | -1.9 | ? | -7.8% | 2.6 | ? | 10.4µM*
O=[N+]([O-])c1ccc(S(=O)(=O)N/N=C/c2ccsc2)cc1 | 2.2 | -8.3% | -11.4% | -2.2 | · | 0.0%
O=C(Nc1ccccc1)C1=C[C@H](c2ccc3c(c2)OCO3)C[C@H](OCc2ccc(CO)cc2)O1 | 72.6* | 38.1% | 13.4% | 103.6* | -18.3% | ?
CCOC(=O)c1c(NC(=O)c2nn(CC)cc2Br)c(C#N)cn1-c1ccccc1 | -7.4 | 24.0% | 7.5% | -18.4 | 2.6% | 9.28µM*
COc1ccc(CS(=O)(=O)CC(C)(O)c2ccc(Cl)cc2)cc1 (stereo not given) | 1.3 | 12.5% | -5.7% | -4.5 | 7.7% | 12.7%
CCCc1ccc(OCc2ccc(C(=O)N/N=C/c3cccnc3)o2)cc1 | 68.4* | 32.8% | -13.2% | 109.6* | · | 22.7%
COc1ccc(-c2nnc(SCC(=O)N3CCCCC3)o2)cc1 | 11.5 | -13.9% | -0.8% | 25.9 | · | 12.2%
Cn1cccc1/C=N/NC(=O)c1ccncc1 | 3.3 | 28.3% | 0.1% | -6.6 | 0.4% | 6.9%
COc1cc([N+](=O)[O-])ccc1NC(=O)NNC(=O)CCc1ccccc1 | -1.0 | -14.1% | -1.9% | -2.2 | 1.4% | 37.3%
CC1CCCC(C)N1C(=O)CSc1nnc(-c2c[nH]c3ccccc23)o1 (stereo not given) | 19.3 | 7.7% | 3.6% | 29.7 | -0.6% | ?
CCOc1ccc(S(=O)(=O)NCc2ccccn2)c(C)c1C | 8.3 | 10.4µM* | 6.4% | 6.6 | -5.2% | ?
CCC(=O)Oc1ccc2ccccc2c1CNC(=O)c1ccccc1 | 6.6 | 9.28µM* | -22.2% | -2.5 | 4.8% | ?
SMILES | CHX counter | Pf growth 96h | NS1 inh | Shiga inhibitor | FBPA Giardia inh | Pf growth 48h
O=C(c1cn[nH]c1)c1cc(F)ccc1O | -3.5 | 6.4% | -2.8% | -2.6 | 7.2% | ·
Cc1ccc(C(=O)Nc2cccc(C(=O)N/N=C/c3ccccc3F)c2)cc1 | 47.0* | ? | 22.1% | 71.7* | -18.3% | 80.0%
O=C(CSc1nnc(-c2ccc(F)cc2)o1)N1CCCC1 | 16.4* | ? | 3.1% | 33.6 | · | 84.2%
O=C(CC1C(=O)CCCC1=O)c1ccccc1 | 6.4 | -6.5% | · | 31.0 | -0.2% | 13.7%
COc1ccccc1CN1CC(C(=O)NCCN2CCOC2=O)CCC1=O (stereo not given) | 4.0 | 44.5% | -8.4% | 2.1 | · | 16.5%
O=C(O)c1cc(Nc2cc(Cl)c3nonc3c2[N+](=O)[O-])ccc1O | 2.5 | 15.0% | 4.4% | -3.1 | 18.7% | 17.8%
Cc1ccc(S(=O)(=O)Cn2nnnc2CN2CCOCC2)cc1 | 7.8 | -9.0% | -1.0% | 19.0 | -7.8% | -20.1%
O=C(NCc1ccccn1)c1coc(=O)c(Br)c1 | 1.4 | -2.2% | 15.4% | 9.6 | 19.5% | -0.4%
CCc1ccc(NC(=O)c2ccc(OC)c([N+](=O)[O-])c2)cc1 | 36.6* | ? | 10.8% | 90.3* | -1.6% | 24.0%
CC(=O)OC(C)(C)C1Cc2cc3ccc(=O)oc3cc2O1 (stereo not given) | 22.9 | 14.6% | -1.1% | 45.4* | 14.5% | 47.1%
CCN(CC(O)CON=C1c2ccccc2-c2ccccc21)S(=O)(=O)c1ccc(Cl)cc1 (stereo not given) | -0.2 | ? | 17.2% | -13.3 | 0.9% | ?
Cc1ccc(NC2=CC(=O)CC(C)(C)C2)cc1F | -0.9 | -18.3% | -0.4% | -1.6 | -8.4% | 4.4%
COc1ccc(C(=O)Nc2cc(C)on2)cc1[N+](=O)[O-] | 5.6 | 19.2% | · | -7.1 | 5.6% | -6.0%
CC(=O)N1CC(C)Oc2ccc(S(=O)(=O)Nc3ccc(Cl)cn3)cc21 (stereo not given) | 8.1 | ? | 2.3% | 13.6 | -5.0% | -8.7%
Clc1ccc2c(NCc3ccccc3)ccnc2c1 | -11.1 | ? | -7.6% | -2.4 | 22.1% | ?
O=C1c2ccccc2-c2nnc(-c3ccc(F)cc3)cc21 | 42.1* | ? | · | 80.0* | -3.2% | -16.7%
Oc1ccccc1/C=N/Nc1ccnc(SCc2ccccc2)n1 | 23.9* | 1.85µM* | ? | 30.3 | -1.1% | 10.4µM*
COc1ccc(/C=C2/Sc3ccc(C(=O)NCCN4CCCCCC4)cc3NC2=O)cc1 | 7.5 | ? | 0.9% | -15.1 | -8.5% | 9.28µM*
O=C(Nc1nc(-c2ccccc2)c(-c2ccccc2)o1)c1ccc(F)cc1 | 0.4 | 9.28µM* | -67.8% | 6.6 | -3.6% | ?
COc1ccc(CCNC(=O)COC(=O)Cn2cnc3c2c(=O)n(C)c(=O)n3C)cc1 | · | ? | · | · | · | -17.2%
COc1cccc(-c2nc(CS(=O)(=O)CC(=O)Nc3ccccc3Cl)c(C)o2)c1 | 1.8 | -23.5% | 13.4% | 8.3 | -12.6% | 8.4%
Cn1cnc2cc(OC(=O)c3ccccc3)ccc21 | 48.5* | 48.2% | -53.0% | 107.9* | -0.6% | 10.8%
O=C(Nc1ccc(F)cc1)c1cccnc1NCCc1ccccc1 | -2.7 | 3.7µM* | 1.4% | -11.6 | -10.4% | ?
C=CCOC(=O)C1=C[C@@H](c2ccc3c(c2)OCO3)C[C@@H](OCc2ccc(CO)cc2)O1 | 19.4* | ? | -5.6% | 81.7* | -15.3% | ?
O=C(CCN1CCN(C(c2ccccc2)c2ccccc2)CC1)N/N=C/c1ccc(O)cc1O | -4.8 | 5.22µM* | 14.8% | -16.6 | -13.8% | ?
